HBB splice mod: qHTS Assay for Modulators of Hemoglobin Beta Chain Splicing; HBB splicing reporter cell assay, activation; EGFP reporter with mutant IVS2-654 intron; response scale: normalised to 500 nM splice-correcting PNA; Potency, µM (doses to about 46.1 µM), for inactives: top-dose activation, hits mostly activators; 65,000 compounds, 0.06% hits; further: potency means the concentration at half of the fitted maximal effect; 0% is about no effect
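Compounds were applied for 2 days to HeLa EGFP-654 cells, 500/well in Optimem with 2% FCS. The reporter's EGFP is disrupted by mis-splicing of beta-globin intron IVS2-654. Readout: summed well GFP fluorescence from 488 nm laser scanning; reference was 500 nM antisense […] 654 PNA.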
ALOX15B inhib: qHTS Assay for Inhibitors of 15-hLO-2 (15-human lipoxygenase 2); Polyunsaturated fatty acid lipoxygenase ALOX15B (Homo sapiens), O15296; purified 15hLO-2, xylenol orange hydroperoxide absorbance; Potency, µM (titrated, usually from 57.1 µM), without a hit: at the top dose activity change, negative = inhibition, actives largely listed as inhibitors; 110,000 compounds, 0.56% hits; AID 881, 2007; further: potency means the concentration at half of the fitted maximal effect; on the % scale 0 is the no-effect control and ±100 the full control effect; nearly all actives have a fitted effect of over 60% in size
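Screening format was qHTS against 50 nM purified 15hLO-2 in Hepes pH 7.5 with detergent. Activity follows hydroperoxide formation from 45 uM arachidonic acid, measured as 573:405 nm absorbance ratio of the ferric-xylenol orange complex.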
Tau fil binding: qHTS Assay for Tau Filament Binding. recombinant tau filaments, thioflavin S fluorescence, 15 h; filaments grown with octadecylsulfate alongside compound. Potency, µM (titrated, usually from 57.1 µM), for the others: at the highest dose activity change, negative = inhibition. 71,000 compounds, 2% hits;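 further: potency means the concentration at half of the fitted maximal effect; on the % scale 0 is the no-effect control and ±100 the full control effect; actives lower thioflavin S fluorescence by blocking filaments or displacing dye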
Target sequence (P10636 whole entry, looked up): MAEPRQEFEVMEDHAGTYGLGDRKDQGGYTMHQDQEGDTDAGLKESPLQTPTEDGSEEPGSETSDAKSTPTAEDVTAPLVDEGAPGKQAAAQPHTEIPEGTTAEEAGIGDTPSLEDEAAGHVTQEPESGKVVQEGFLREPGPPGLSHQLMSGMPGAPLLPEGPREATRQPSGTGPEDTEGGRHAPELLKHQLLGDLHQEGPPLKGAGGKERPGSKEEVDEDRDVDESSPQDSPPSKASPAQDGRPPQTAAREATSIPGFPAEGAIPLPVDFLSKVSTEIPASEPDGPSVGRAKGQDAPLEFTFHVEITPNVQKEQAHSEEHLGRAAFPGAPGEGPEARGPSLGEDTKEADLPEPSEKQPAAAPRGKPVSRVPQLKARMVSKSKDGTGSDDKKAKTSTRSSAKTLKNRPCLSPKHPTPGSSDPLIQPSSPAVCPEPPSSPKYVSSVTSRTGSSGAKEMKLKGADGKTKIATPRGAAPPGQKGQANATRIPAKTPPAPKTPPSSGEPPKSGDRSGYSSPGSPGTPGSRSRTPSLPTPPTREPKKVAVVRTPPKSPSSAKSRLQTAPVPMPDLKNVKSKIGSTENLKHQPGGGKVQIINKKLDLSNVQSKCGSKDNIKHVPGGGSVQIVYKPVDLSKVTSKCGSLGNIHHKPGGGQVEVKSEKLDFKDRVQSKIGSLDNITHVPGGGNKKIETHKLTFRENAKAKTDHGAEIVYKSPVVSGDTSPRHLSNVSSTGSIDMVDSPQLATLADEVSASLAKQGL
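Assay mix: 1 uM His-tagged tau, 30 uM sodium octadecylsulfate, thioflavine S dye in HEPES/NaCl/DTT buffer. Compound is added prior to the inducer. Fluorescence after 15 h at 37 C.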
Ub-GFP proteasome: Ubiquitin-GFP Assay. 67,000 tested, under 10 active. Potency, µM (top dose mostly 45.9 µM), for inactives: at the top dose activation (GFP accumulation), most hits filed as activators. AID 526, 2006. Ubiquitin-GFP reporter cells, proteasome inhibition, GFP fluorescence; response scale: untreated = 0%, 10 µM MG-132 = 100%; active means well fitted activation curve with a large enough effect, not every such curve was filed as active; inconclusive means small, poorly fitted or top-dose-only effect, or another doubt; inactive means no such curve, though single readings can be large or run the other way; further: potency means the concentration at half of the fitted maximal effect
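GFP accumulation read-out: laser plate cytometry counting ubiquitin(G76V)-GFP-expressing U2OS cells after 4 hr compound exposure at 37 °C. Titrations spanned 46 uM to 2.9 nM; 0% = basal, 100% = 10 uM MG-132; concentration-response curves fitted.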
15-hLO inh: qHTS Assay for Inhibitors of 15-hLO (15-human lipoxygenase) | 74,000 compounds, 1.4% hits | Polyunsaturated fatty acid lipoxygenase ALOX15 (Homo sapiens), P16050 | purified 15hLO-1, xylenol orange hydroperoxide absorbance | AID 887, 2007 | Potency, µM (doses to about 57.1 µM), for inactives: at the top dose activity change, negative = inhibition, hits mostly inhibitors; further: potency means the concentration at half of the fitted maximal effect; on the % scale 0 is the no-effect control and ±100 the full control effect; nearly all actives have a fitted effect of over 55% in size
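40 nM 15hLO-1 + cpd, 15 min RT; start w/ 50 uM AA (final), 6 min RT; stop/detect w/ 200 uM XO + 300 uM Fe(II) in 50 mM H2SO4, 30 min; A573/A405. Buffer 25 mM Hepes pH 7.5, 0.01% Triton X-100. No-enzyme wells as negative control.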
Epigenetic mod: qHTS Assay for Epigenetic Modulators; mouse C127i GFP locus derepression, cytometry, 30 h; Potency, µM (doses to about 46.1 µM), for inactives: at the top dose GFP derepression (activation); 68,000 compounds, 0.09% hits; further: % of control where 0% means no effect
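Locus derepression in mouse mammary C127i cells whose integrated CMV-GFP reporter is normally silent; GFP expression after 30 h compound treatment was quantified by counting fluorescent cells.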
An asterisk follows results filed as active; [ ] = remark or other dose. Shown are actives, neighbours in structure and some others; about 2.3% of the full set was active somewhere. Unless noted, the call rests on the fitted dose curve; in most records, active means well fitted curve in the direction sought with a large enough effect; inconclusive means small, poorly fitted or top-dose-only effect, or another doubt; inactive means no such curve, though single readings can be large; an effect the other way counts as inactive or inconclusive.

For O=[N+]([O-])c1ccc2c(N=Nc3ccc4ccccc4c3O)c(O)cc(S(=O)(=O)O)c2c1 the results were HBB splice mod -1%[9.22 µM], ALOX15B inhib 4µM*, Tau fil binding 3.2µM*, Ub-GFP proteasome -3%[9.17 µM], 15-hLO inh 3.2µM* and Epigenetic mod -2%[9.22 µM].
For COc1ccc2[nH]cc(CCNc3nc(-c4cccnc4)nc4ccccc34)c2c1 the results were HBB splice mod 0%, ALOX15B inhib 43%, Tau fil binding 25µM*, Ub-GFP proteasome -1%, 15-hLO inh 6% and Epigenetic mod 8%[9.22 µM].
O=C(Nc1ccc2c(c1)OCO2)[C@@H]1[C@@H]2C(=O)N(C3CCCCC3)C(=O)[C@@H]2C2c3ccccc3C=CN21 (some centres undefined) was read as HBB splice mod -3%[57.5 µM], ALOX15B inhib 4%[11.4 µM], Tau fil binding inconclusive, Ub-GFP proteasome 2%, 15-hLO inh inconclusive and Epigenetic mod 0%.
For Nc1ccc(-c2ccc(Nc3cc(S(=O)(=O)O)c(N)c4c3C(=O)c3ccccc3C4=O)cc2)c(S(=O)(=O)O)c1 the results were HBB splice mod 1%[9.22 µM], ALOX15B inhib -3%[11.4 µM], Tau fil binding -9%[11.4 µM], Ub-GFP proteasome -1%[9.17 µM], 15-hLO inh inconclusive and Epigenetic mod 2%[9.22 µM].
`Cc1ccc(Nc2nc(N)nc(CN3CCN(c4ccccc4)CC3)n2)cc1Cl` gave HBB splice mod -4%[57.5 µM], ALOX15B inhib 3%, Tau fil binding 16µM*, Ub-GFP proteasome 4%, 15-hLO inh -19% and Epigenetic mod -2%.
Screening CO[Si](CCCNCCC[Si](OC)(OC)OC)(OC)OC returned HBB splice mod 0%, ALOX15B inhib -6%, Tau fil binding -15% and 15-hLO inh -2%.
`CCCn1c(CCC(=O)O)ccc1-c1ccc(F)cc1` gave HBB splice mod 3%, ALOX15B inhib -13%, Tau fil binding inconclusive, Ub-GFP proteasome 6%, 15-hLO inh 7.9µM* and Epigenetic mod -3%.
For O=C(c1ccc2c(c1)OCO2)N1CCN(c2ccccc2)CC1 the results were HBB splice mod -3%, ALOX15B inhib -9%, Tau fil binding 11%, Ub-GFP proteasome -2%, 15-hLO inh -21% and Epigenetic mod 3%.
Screening c1ccc(N2CCN(c3nc4cc5c(cc4s3)OCO5)CC2)cc1 returned HBB splice mod 1%[57.5 µM], ALOX15B inhib -21%, Tau fil binding -1%, Ub-GFP proteasome 1%, 15-hLO inh 13µM* and Epigenetic mod 0%.
`CCc1ccc(O)c(N=Cc2ccccc2O)c1` gave HBB splice mod 0%[9.22 µM], ALOX15B inhib 16µM*, Tau fil binding -24%, Ub-GFP proteasome -7%, 15-hLO inh inconclusive and Epigenetic mod -7%.
For COc1cc2[nH]c(=S)n(CC3CCCO3)c(=O)c2cc1OC (centres undefined) the results were HBB splice mod 2%, ALOX15B inhib 0%, Tau fil binding -5%, Ub-GFP proteasome -8%, 15-hLO inh -4% and Epigenetic mod -3%.
`CCN1C(=O)/C(=C2\C=Cc3ccccc3N2CC)OC1=S` gave HBB splice mod -3%, Tau fil binding 1µM*, Ub-GFP proteasome -1%, 15-hLO inh -29% and Epigenetic mod 9%.
For O=C(c1ccc2c(c1)OCO2)[C@@H]1[C@@H]2C(=O)N(C3CCCCC3)C(=O)[C@@H]2C2c3ccccc3C=CN21 (some centres undefined) the results were HBB splice mod 2%[57.5 µM], ALOX15B inhib 24%, Tau fil binding inconclusive, Ub-GFP proteasome 1%, 15-hLO inh 16µM* and Epigenetic mod 2%.
Screening CC(C)(N)C(=O)N[C@@H]1C(=O)N2[C@@H]1SC(C)(C)[C@H]2C(=O)O returned HBB splice mod 2%[9.22 µM], ALOX15B inhib -1%[11.4 µM], Tau fil binding 2%[11.4 µM], Ub-GFP proteasome -5%[9.17 µM], 15-hLO inh 4%[11.4 µM] and Epigenetic mod 0%[9.22 µM].
Screening CN(C)CC(CN(C)C)c1ccccn1 returned HBB splice mod 3%[9.22 µM], ALOX15B inhib 1%[11.4 µM], Tau fil binding 0%[11.4 µM], Ub-GFP proteasome 14%[9.17 µM], 15-hLO inh 7%[11.4 µM] and Epigenetic mod 0%[9.22 µM].
For CC(C)(c1cc(Br)c(O)c(Br)c1)c1cc(Br)c(O)c(Br)c1 the results were HBB splice mod -1%, ALOX15B inhib inconclusive, Tau fil binding inconclusive and 15-hLO inh 2.5µM*.
`CN(C)CCCO[C@H]1[C@H]([C@H](O)CO)O[C@H]2OC(C)(C)O[C@@H]21` gave HBB splice mod 2%, ALOX15B inhib -5%, Tau fil binding -6%, Ub-GFP proteasome 3%, 15-hLO inh 9% and Epigenetic mod -1%.
For CCCCC/C=C\C/C=C\CCCCCCCC(=O)O the results were HBB splice mod 0%, ALOX15B inhib 7%, Tau fil binding inconclusive and 15-hLO inh 0.16µM*.
CC(=O)N1CCN(C(=S)c2ccc(-c3ccc(Cl)cc3)o2)CC1 was read as ALOX15B inhib -27%.
Screening O=C1CCNc2cc3ccccc3cc21 returned HBB splice mod -2%, ALOX15B inhib -20%, Tau fil binding 20µM*, Ub-GFP proteasome -3%, 15-hLO inh inconclusive and Epigenetic mod 1%.
For O=S(=O)(O)CCCc1cccc2ccccc12 the results were HBB splice mod 3%[9.22 µM], ALOX15B inhib -5%[11.4 µM], Tau fil binding 2%[11.4 µM], Ub-GFP proteasome -5%[9.17 µM], 15-hLO inh 0%[11.4 µM] and Epigenetic mod 3%[9.22 µM].
Cc1ccc2c(c1)NC(=O)C(CC(=O)NCCCN1CCc3ccccc3C1)O2 (centres undefined) was read as HBB splice mod 0%, ALOX15B inhib 13%, Tau fil binding -28%, Ub-GFP proteasome 8%, 15-hLO inh -24% and Epigenetic mod 1%.
`Cc1c(N=CC=Nc2c(C)n(C)n(-c3ccccc3)c2=O)c(=O)n(-c2ccccc2)n1C` gave HBB splice mod 1%[0.0738 µM], ALOX15B inhib -18%, Tau fil binding -4%[11.4 µM], Ub-GFP proteasome 8%[9.17 µM], 15-hLO inh 3%[11.4 µM] and Epigenetic mod -2%.
For COc1ccc(-n2c(=O)c(-c3ccc(Cl)cc3)nc3cnc(N4CCNCC4)nc32)cc1 the results were HBB splice mod 0%, ALOX15B inhib 57%, Tau fil binding 4µM*, Ub-GFP proteasome -4%, 15-hLO inh 1% and Epigenetic mod 12%[9.22 µM].
Screening COc1ccc(OC)c(Nc2cc(-c3ccccc3)nc(N)n2)c1 returned HBB splice mod -5%, ALOX15B inhib 16%, Tau fil binding 16µM*, Ub-GFP proteasome -5%, 15-hLO inh inconclusive and Epigenetic mod 2%.
For COc1ccc(Cn2c3nc4ccccc4nc3c3c(=O)n(Cc4ccco4)cnc32)cc1 the results were HBB splice mod 2%[57.5 µM], ALOX15B inhib inconclusive, Tau fil binding 16µM*, Ub-GFP proteasome 2%, 15-hLO inh inconclusive and Epigenetic mod -2%.
`C[C@@H](CSC(=N)N)C(N)=O` gave HBB splice mod 0%[9.22 µM], ALOX15B inhib -1%[11.4 µM], Tau fil binding -3%[11.4 µM], Ub-GFP proteasome -7%[9.17 µM], 15-hLO inh 10%[11.4 µM] and Epigenetic mod -3%[9.22 µM].

Screening data deposited in PubChem BioAssay by National Center for Advancing Translational Sciences (NCATS).
